In the library only some 9% were active in any assay of this set; here they are far more common.
HP1b chromo inh = HTS for Inhibitors of HP1-beta Chromodomain Interactions with Methylated Histone Tails. Chromobox protein homolog 1 (Homo sapiens), P83916. AlphaScreen HP1-beta / biotin-H3K9me3 peptide binding. Potency, µM (doses to about 114 µM), for the others: at the highest dose activity change, negative = inhibition, actives largely listed as inhibitors. 390,000 tested, 0.56% active; further: nearly all actives have a fitted effect of over 70% in size
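AlphaScreen: HP1-beta (50 nM) preformed 30 min with biotin-H3(1-18)K9me3 peptide (50 nM) in PBS pH 7.4, 0.01% Tween-20. Compound added for 30 min at RT, then streptavidin donor/nickel chelate acceptor beads (10 ug/mL) for 30 min.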
BAZ2B inh = qHTS Assay for Inhibitors of BAZ2B; Bromodomain adjacent to zinc finger domain protein 2B (Homo sapiens), Q9UIF8; AlphaScreen BAZ2B-H3K14Ac peptide displacement; Potency, µM (series often up to 114 µM), without a hit: at the highest dose activity change, negative = inhibition, usual class: inhibitors; 360,000 tested, 4.4% active; AID 504333, 2011; further: on the % scale 0 is the no-effect control and ±100 the full control effect; nearly all actives have a fitted effect of over 60% in size
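AlphaScreen luminescence quantifies BAZ2B engagement of H3K14Ac peptide; the protein and biotinylated peptide are both at 50 nM final, buffer PBS pH 7.4 with 0.01% Tween-20, all steps at room temperature.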
JMJD2A Tudor inh = qHTS Assay for Inhibitors of JMJD2A-Tudor Domain. Lysine-specific demethylase 4A (Homo sapiens), O75164. AlphaScreen JMJD2A-Tudor / H3K4me3 peptide binding. Potency, µM (doses to about 114 µM), for inactives: top-dose activity change, negative = inhibition, actives largely listed as inhibitors. 390,000 tested, 4.4% active. AID 504339, 2011; further: on the % scale 0 is the no-effect control and ±100 the full control effect; nearly all actives have a fitted effect of over 50% in size
PLK1 PBD inh = qHTS for Inhibitors of PLK1-PDB (polo-like kinase 1 - polo-box domain): Primary Screen; Potency, µM, for the others: max response, negative = inhibition, hits mostly inhibitors; Plk1 PBD binding of FITC phosphopeptide, fluorescence polarization; AID 720504, 2013; 360,000 tested, 2.8% active; Serine/threonine-protein kinase PLK1 (Homo sapiens), P53350; further: series mostly up to about 57 µM; on the % scale 0 is the no-effect control and ±100 the full control effect; nearly all actives have a fitted effect of over 65% in size
Target sequence (P53350 whole entry, looked up, the tested form may be a part): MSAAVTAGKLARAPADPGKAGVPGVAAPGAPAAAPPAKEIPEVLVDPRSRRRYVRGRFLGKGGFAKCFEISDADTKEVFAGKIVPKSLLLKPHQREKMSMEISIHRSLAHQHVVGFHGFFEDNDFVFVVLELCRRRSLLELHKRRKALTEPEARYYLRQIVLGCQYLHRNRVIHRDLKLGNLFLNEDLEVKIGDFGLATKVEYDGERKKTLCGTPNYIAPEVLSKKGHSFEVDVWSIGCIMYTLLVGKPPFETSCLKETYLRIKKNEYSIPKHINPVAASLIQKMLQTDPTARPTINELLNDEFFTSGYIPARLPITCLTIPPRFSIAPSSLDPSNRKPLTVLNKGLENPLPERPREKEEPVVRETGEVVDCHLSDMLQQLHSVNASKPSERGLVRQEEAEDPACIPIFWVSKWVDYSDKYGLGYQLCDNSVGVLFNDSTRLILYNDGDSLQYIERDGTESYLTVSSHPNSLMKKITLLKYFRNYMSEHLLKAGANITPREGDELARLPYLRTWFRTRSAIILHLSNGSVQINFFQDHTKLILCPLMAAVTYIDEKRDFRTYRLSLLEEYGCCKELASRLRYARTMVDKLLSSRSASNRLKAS
12-LOX inh = Primary qHTS assay for inhibitors of human arachidonate 12S-lipoxygenase (ALOX12): Round 2 | Polyunsaturated fatty acid lipoxygenase ALOX12 (Homo sapiens), P18054 | purified 12hLO, xylenol orange hydroperoxide absorbance | Potency, µM (series often up to 108 µM), for the others: top-dose activity change, negative = inhibition, actives largely listed as inhibitors | 580,000 tested, 1.1% active; further: on the % scale 0 is the no-effect control and ±100 the full control effect
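Hydroperoxide product was detected by ferrous iron/xylenol orange as the 573 to 405 nm absorbance ratio. Arachidonic acid at 40 uM (final) was turned over for 30 min at room temperature by 150 nM human 12hLO, pH 7.0 Hepes buffer, after 15 min compound preincubation.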
G9a inh = qHTS Assay for Inhibitors of Histone Lysine Methyltransferase G9a; Histone-lysine N-methyltransferase EHMT2 (Homo sapiens), Q96KQ7; G9a H3K9 monomethylation, AlphaScreen, 2 h; Potency, µM (doses to about 102 µM), for the others: top-dose activity, negative = inhibition, usual class: inhibitors; 350,000 tested, 8.8% active; AID 504332, 2011; further: on the % scale 0 is the no-effect control and ±100 the full control effect; nearly all actives have a fitted effect of over 75% in size
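G9a (20 nM) preincubated 15 min RT with compounds, then 500 nM biotinylated H3K9 peptide and 20 uM SAM added; 2 h RT reaction. Monomethyl-H3K9 product detected by AlphaScreen with anti-H3K9me1 antibody, streptavidin donor and anti-rabbit IgG acceptor beads.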
Active calls of the source: *; ? = inconclusive; / = no result given; ! = repeats disagree; [ ] = remark or other dose. The call rests on the fitted dose curve; in most records, active means well fitted curve in the direction sought with a large enough effect; inconclusive means small, poorly fitted or top-dose-only effect, or another doubt; inactive means no such curve, though single readings can be large; an effect the other way counts as inactive or inconclusive. Potency means the concentration at half of the fitted maximal effect.

SMILES	HP1b chromo inh	BAZ2B inh	JMJD2A Tudor inh	PLK1 PBD inh	12-LOX inh	G9a inh
O=C(CBr)c1ccc([N+](=O)[O-])c(CS(=O)(=O)c2ccc(Cl)cc2)c1	18%	-38%	?	-23%	?	7.1µM*
O=S(=O)(Nc1cc(F)ccc1F)c1ccc2[nH]c3c(c2c1)CCCCC3	-26%	40µM*	?	/	?	?
CCOC(=O)C(Cc1ccccc1)NC(=O)CCc1c(C)nc2nc(C)nn2c1C (stereo not drawn)	?	-1%	7%	27µM*	4%	8%[59 µM]
CCOc1ccc(OCC(=O)c2c(O)c3ccccc3oc2=O)cc1	?	50µM*	11µM*	?	?	3.2µM*
CCOC(=O)C1CCCN(Cc2c(C(=O)N3CCOCC3)nc3ccccn23)C1 (stereo not drawn)	7%	11%	2%	-14%	0%	/
C/C(=C/C(=O)c1ccccc1)NCC(O)CN/C(C)=C\C(=O)c1ccccc1 (stereo not drawn)	/	/	/	/	-14%	/
Cc1ccc(Nc2c(-c3ccccn3)nc3ccc(Br)cn23)cc1	34%	-33%	?	/	4%	17%[59 µM]
O=C(NNS(=O)(=O)c1ccc(F)c(Cl)c1)c1cccc(S(=O)(=O)N2CCOCC2)c1	26%	-6%	-8%	-12%	-11%	-9%
COc1cccc(C(=O)NC2CCN(CC(=O)Nc3nccs3)CC2)c1	0%	-7%	?	24µM*	-9%	7%[12.7 µM]
CN(C)c1ccc(NC(=O)CC(NCc2ccccn2)C(=O)O)cc1 (stereo not drawn)	30%	5.6µM*	18µM*	-7%	21%	13%[59 µM]
Cc1ccc(S(=O)(=O)N2CCOCC2)cc1NC(=O)COC(=O)CSc1ccc(Br)cc1C	15%	-2%	-29%	-7%	-7%	18µM*
Cc1ccc(N2C(=O)C3C4C=CC(CC4)C3C2=O)cc1[N+](=O)[O-] (stereo not drawn)	32%	79µM*	-1%	-1%	?	-46%[0.501 µM]
COc1ccc(OCC(=O)c2c(O)c3ccccc3oc2=O)cc1	18µM*	?	20µM*	-23%	?	3.2µM*
Cc1ccc(-c2cnc(C(O)c3ccc(Cl)c(F)c3)[nH]2)cc1 (stereo not drawn)	/	/	/	4%	/	/
C=C(C)CNC(=S)N/N=C1\CCCCc2ccccc21	?	?	?	3%	35µM*	?
O=c1oc2ccc3ccccc3c2cc1-c1nnc(Nc2ccccc2F)s1	37%	6%	-4%	/	0%	6%[59 µM]
CCCCn1c(CN2CCCC(C(=O)c3nccn3C)C2)cnc1S(=O)(=O)CC (stereo not drawn)	/	/	/	/	13%	/
C/C(=C\c1ccccc1)CN(C)CCN(C)C	/	-2%	/	/	/	56µM*
O=C(NCCn1cc(SCC(=O)N2CCOCC2)c2ccccc21)c1ccccc1	37%	-6%	-11%	-17%	17%	-27%[59 µM]
CN(CC(=O)Nc1cccc(F)c1)C(=O)c1cccc(-n2cccc2)c1	?	28µM*	28µM*	?	?	?
CCN(CC)S(=O)(=O)c1ccc(/C=C/C(=O)Nc2ccc(F)cc2F)cc1	34%	-1%	-13%	-5%	-6%	3%
COc1ccc(OCC(=O)N(Cc2sccc2C)C2CCS(=O)(=O)C2)cc1 (stereo not drawn)	52%	?	-14%	-8%	0%	71µM*!
COc1ccc(C2=NS(=O)(=O)N(C)C(C(=O)Nc3ccc4c(c3)OCO4)=C2)cc1OC	-7%	?	?	-14%	3%	35µM*
Cc1[nH]ccc(=O)c1Oc1ncc(C(F)(F)F)cc1Cl	21%	-10%	-15%	3%	-5%	56µM*
Cc1ccc(C)c(OC(=O)CSc2nnc(CNC(=O)c3ccccc3)o2)c1	56%	-15%	-20%	/	-8%	-43%[59 µM]
SMILES	HP1b chromo inh	BAZ2B inh	JMJD2A Tudor inh	PLK1 PBD inh	12-LOX inh	G9a inh
COCCNC(=O)CN(Cc1ccc2c(c1)OCO2)C(=O)CCC(=O)Nc1nccs1	-8%	8%	28µM*	3.4µM*	0%	-34%
CCc1ccc(C2CC(c3ccccc3)Nc3nc(N)nn32)cc1 (stereo not drawn)	55%	-20%	-8%	-11%	11%[57.4 µM]	6%
OCCCCCCCCCCC[n+]1ccccc1	/	/	/	/	18%	/
CC(C)c1noc(-c2cn(C3CCN(C(=O)c4ccc(F)cc4)CC3)nn2)n1	/	/	/	/	14%	/
COc1cccc(CN2CCN(C(=O)Nc3ccc([N+](=O)[O-])cc3)CC2)c1	14%	-12%	-18%	-11%	5%	/
Cc1ccc(SC2=C(N(C)C)C(=O)c3ccccc3C2=O)cc1	?	/	5.6µM*	?	10µM*	/
COc1ccc(C(=O)N2CCC(C(=O)Nc3ccc(OC)c(OC)c3)CC2)cc1	33%	/	-23%	-5%	6%	-4%[59 µM]
CCCCCCCN1CCC(=O)N(CCO)CC1	30%	-2%	-6%	-1%	-3%	9%
CCOC(=O)C1C(c2ccc3c(c2)OCO3)NC(=O)NC1(O)C(F)(F)F (stereo not drawn)	-4%	12%	18µM*	3µM*	0%	-4%[2.33 µM]
COc1ccc(C(=O)N2C(C(=O)NCc3ccco3)COC23CCN(C(=O)CC(C)(C)C)CC3)cc1 (stereo not drawn)	/	/	/	/	10%	/
O=C(Nc1nc2ccccc2[nH]1)c1cccc(F)c1	22%	-14%	-20%	-3%	22%	11%[59 µM]
c1cc2c3c(cccc3c1)C(N1CCCCCC1)=N2	27%	-15%	-11%[57.1 µM]	-20%	?	?
